Assay results published in PubChem BioAssay (EPA / NIEHS).
“And” between values parts separate entries of the source, which are not always exact repeats. Equal values may be shown once. The source made the active and inactive calls. Rule for the calls: active = hit-call score of the fitted dose curve at least 0.9, where 1 is the maximum; inactive = score below 0.9.

Columns and labels:
[1] = target: Nuclear respiratory factor 1 (Homo sapiens) (UniProt Q16656); assay: ATG_NRF1_CIS: Attagene CIS-FACTORIAL HepG2 Assay for human Nuclear Respiratory Factor 1 (NRF1) Orphan Gene (AID 2282987); conditions: HepG2 NRF1 cis-element reporter, Attagene multiplex; actives raise or lower the signal
Nuclear respiratory factor 1 (Homo sapiens), sequence (Q16656 whole entry, looked up): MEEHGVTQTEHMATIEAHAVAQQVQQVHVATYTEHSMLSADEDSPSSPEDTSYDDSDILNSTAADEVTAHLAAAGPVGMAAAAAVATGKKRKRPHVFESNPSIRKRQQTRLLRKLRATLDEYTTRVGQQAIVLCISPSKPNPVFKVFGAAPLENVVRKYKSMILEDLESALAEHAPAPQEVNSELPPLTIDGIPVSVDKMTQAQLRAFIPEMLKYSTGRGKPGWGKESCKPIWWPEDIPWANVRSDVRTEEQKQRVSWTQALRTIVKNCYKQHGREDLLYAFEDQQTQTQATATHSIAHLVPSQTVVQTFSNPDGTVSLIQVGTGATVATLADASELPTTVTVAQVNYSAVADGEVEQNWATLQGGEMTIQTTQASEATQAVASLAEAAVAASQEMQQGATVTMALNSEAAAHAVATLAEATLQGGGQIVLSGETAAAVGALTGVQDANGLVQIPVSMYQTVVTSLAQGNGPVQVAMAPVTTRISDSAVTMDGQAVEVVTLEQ
Method in brief: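 Endogenous factor activity was captured via cis-element-driven reporter transcripts in HepG2 cells. Following 24 h chemical treatment, transcripts were quantified by RT-PCR and capillary electrophoresis.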

[2] = ATG_NFI_CIS: Attagene CIS-FACTORIAL HepG2 Assay for human Nuclear Factor I (NFI) (AID 2282989); conditions: HepG2 cis-regulatory reporter, NFI response element transcription; actives raise or lower the signal
Method in brief: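 Endogenous TF activity in HepG2 cells transiently transfected with cis-element-driven multiplexed reporter units, read 24 h after dosing. Reporter mRNA quantified by RT-PCR, 6-FAM labelling, HpaI digestion and capillary electrophoresis; bidirectional fit versus DMSO.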

[3] = target: Myc proto-oncogene protein (Homo sapiens) (UniProt P01106); assay: ATG_Myc_CIS: Attagene CIS-FACTORIAL HepG2 Assay for human Myelocytomatosis (Myc) Proto-Oncogene Transcription Factor (AID 2282990); conditions: HepG2, Attagene cis-reporter transcription factor activity; actives raise or lower the signal
Myc proto-oncogene protein (Homo sapiens), sequence (P01106 whole entry, looked up): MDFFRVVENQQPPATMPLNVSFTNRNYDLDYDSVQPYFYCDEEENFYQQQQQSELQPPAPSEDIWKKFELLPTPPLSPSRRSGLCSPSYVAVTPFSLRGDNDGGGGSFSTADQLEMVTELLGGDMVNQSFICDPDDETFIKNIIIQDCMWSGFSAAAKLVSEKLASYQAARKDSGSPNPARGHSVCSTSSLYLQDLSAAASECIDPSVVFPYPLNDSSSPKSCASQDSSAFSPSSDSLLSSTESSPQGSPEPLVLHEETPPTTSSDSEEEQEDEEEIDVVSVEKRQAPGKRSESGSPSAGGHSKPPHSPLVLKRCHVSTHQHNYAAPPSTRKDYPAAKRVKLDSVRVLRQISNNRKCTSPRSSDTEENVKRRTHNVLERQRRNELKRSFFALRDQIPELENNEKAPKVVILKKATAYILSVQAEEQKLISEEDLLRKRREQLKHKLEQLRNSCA
Method in brief: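 HepG2, transient MRTU transfection (cis promoters, endogenous TFs); 24 h dosing; TriZol RNA → oligo(dT) RT → PCR → 6-FAM primer extension → HpaI cut → CE. Bidirectional fit vs DMSO.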

[4] = ATG_NF_kB_CIS: Attagene CIS-FACTORIAL HepG2 Assay for human Nuclear Factor Kappa B (NF-kB) (AID 2282991); conditions: HepG2 Attagene cis-factorial NF-kB reporter mRNA; actives raise or lower the signal
Method in brief: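 After 24 h compound incubation, transfected HepG2 cells yield total RNA; reporter cDNA is PCR-amplified, end-labelled with 6-FAM, HpaI-digested and analysed on a genetic analyser. Endogenous factor activity, DMSO-referenced bidirectional fit.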

[5] = ATG_NRF2_ARE_CIS: Attagene CIS-FACTORIAL HepG2 Assay for human Nuclear Factor Erythroid 2 Related Factor 2 (NFR2) response to Antioxidant Response Elements (ARE) (AID 2282992); conditions: HepG2 Attagene ARE/NRF2 reporter, transcription factor activity; actives raise or lower the signal;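 for AC50: reporter mRNA level measured by RT-PCR and capillary electrophoresis fluorescence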
Method in brief: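 Multiplexed reporter mRNA profiling in HepG2 after a 24 h chemical exposure. Curves fitted in both directions relative to DMSO negative control.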

[6] = ATG_Oct_MLP_CIS: Attagene CIS-FACTORIAL HepG2 Assay for human Octamer-Binding Transcription Factor (Oct) (AID 2282993); conditions: HepG2 Attagene cis-factorial Oct reporter, mRNA; actives raise or lower the signal
Method in brief: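 HepG2 cells transiently transfected with cis-element-driven reporter transcription units (endogenous TF activity); 24 h compound exposure. Reporter mRNA quantified by RT-PCR, 6-FAM labelling, HpaI digestion and capillary electrophoresis; bidirectional fit versus DMSO baseline.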

[7] = target: Cellular tumor antigen p53 (Homo sapiens) (UniProt P04637); assay: ATG_p53_CIS: Attagene CIS-FACTORIAL HepG2 Assay for human p53 Transcription Factor (AID 2282994); conditions: HepG2 p53 cis-element reporter, Attagene mRNA; actives raise or lower the signal
Cellular tumor antigen p53 (Homo sapiens), sequence (P04637 whole entry, looked up): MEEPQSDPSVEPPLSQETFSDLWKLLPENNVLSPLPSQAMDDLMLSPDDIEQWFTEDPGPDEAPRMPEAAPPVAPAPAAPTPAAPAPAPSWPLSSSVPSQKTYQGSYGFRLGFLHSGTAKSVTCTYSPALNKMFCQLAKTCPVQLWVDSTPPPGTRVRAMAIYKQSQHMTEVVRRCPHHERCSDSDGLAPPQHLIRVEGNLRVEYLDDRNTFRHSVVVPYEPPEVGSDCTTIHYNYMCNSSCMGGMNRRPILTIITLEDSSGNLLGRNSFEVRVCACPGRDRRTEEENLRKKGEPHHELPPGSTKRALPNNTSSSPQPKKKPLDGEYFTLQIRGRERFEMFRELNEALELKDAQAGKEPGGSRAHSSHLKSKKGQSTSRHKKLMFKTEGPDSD
Method in brief: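 Multiplexed reporter mRNA assay in human HepG2 liver cells; cis-regulated units report endogenous factor activity. Values come from bidirectional curve fitting against DMSO negative control after 24 h treatment.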

[8] = BSK_3C_TissueFactor: BioMAP Diversity Plus: 3C Assay for Tissue Factor Biomarker Activity (AID 2282997); conditions: BioMAP 3C HUVEC, tissue factor biomarker readout; actives raise or lower the signal
Method in brief: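 ELISA read-out of Tissue Factor levels on human umbilical vein endothelium collected 24 h after chemical dosing. Gain or loss of signal was fitted relative to DMSO.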

[9] = BSK_3C_VCAM1: BioMAP Diversity Plus: 3C Assay for Vascular cell adhesion molecule 1 (VCAM1) Biomarker Activity (AID 2282999); conditions: BioMAP 3C HUVEC, VCAM1 ELISA, cytokine-stimulated; actives raise or lower the signal
Method in brief: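 Endothelial cells from human umbilical vein are treated with test chemical. At 24 h, VCAM-1 is measured by ELISA, and responses in either direction are fitted relative to DMSO.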

[10] = BSK_3C_uPAR: BioMAP Diversity Plus: 3C Assay for Urokinase-type plasminogen activator receptor (uPAR) Biomarker Activity (AID 2282998); conditions: BioMAP 3C HUVEC, uPAR biomarker ELISA; actives raise or lower the signal
Method in brief: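 Primary human umbilical vein endothelial cells, 3C system; surface uPAR measured by ELISA 24 h after dosing. Cytotoxicity via SRB total protein in parallel cultures; bidirectional fit against DMSO.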

Measured: AC50

C/C=C/C=C/CCCCCCCO
active: [5] 45.6 µM
inactive: [1] | [2] | [3] | [4] | [6] | [7]

Cc1c(C(=O)c2c[nH]n(C)c2=O)ccc(S(C)(=O)=O)c1C1=NOCC1
inactive: [1] | [2] | [3] | [4] | [5] | [6] | [7]

O=C(Nc1ccccc1)c1cc(Cl)ccc1O
active: [2] 5.49 µM | [5] 2.35 µM | [6] 15.1 µM
inactive: [1] | [3] | [4] | [7]

CC1C(C)(C)C2=C(C(=O)CCC2)C1(C)C (centres undefined)
inactive: [1] | [2] | [3] | [4] | [5] | [6] | [7]

C=C(C)OC(C)=O
inactive: [1] | [2] | [3] | [4] | [5] | [6] | [7]

O=C(O)/C=C/c1ccccc1
inactive: [1] | [2] | [3] | [4] | [5] | [6] | [7]

Cc1c[nH]c(=O)[nH]c1=O
inactive: [1] | [2] | [3] | [4] | [5] | [6] | [7]

CC=CC(=O)OCC(C)C
inactive: [1] | [2] | [3] | [4] | [5] | [6] | [7]

O=C(Cl)c1c(Cl)c(Cl)c(C(=O)Cl)c(Cl)c1Cl
inactive: [1] | [2] | [3] | [4] | [5] | [6] | [7] | [8] | [9]

CCC(C)C(=O)OCCc1ccccc1 (centres undefined)
inactive: [1] | [2] | [3] | [4] | [6] | [7]

Cc1cc(=O)[nH]c(=O)[nH]1
inactive: [1] | [2] | [3] | [4] | [6] | [7]

Clc1cccnc1
inactive: [1] | [2] | [3] | [4] | [5] | [6] | [7]

C=C(C)C(=O)OCCCCCCCCCCCC
inactive: [1] | [2] | [3] | [4] | [5] | [6] | [8] | [10] | [9]

CC(C)(c1ccccc1)c1ccc(Nc2ccc(C(C)(C)c3ccccc3)cc2)cc1
inactive: [1] | [2] | [3] | [4] | [6] | [7]

CC(=O)c1ccc(S(=O)(=O)NC(=O)NC2CCCCC2)cc1
inactive: [1] | [2] | [3] | [4] | [5] | [6] | [7]

CCN1CN(CC)CN(CC)C1
inactive: [1] | [3] | [4] | [5] | [7] | [8] | [9]
active: [2] 162 µM | [6] 159 µM

COc1ccc(C(=O)/C(Br)=C\C(=O)O)cc1
active: [4] 13 µM | [5] 2.53 µM | [6] 49.4 µM | [8] 11.9 µM and 10.2 µM | [9] 14.2 µM and 20 µM
inactive: [1] | [2] | [3]

CCCCCCC=O
inactive: [1] | [2] | [3] | [4] | [5] | [6] | [7] | [8] | [10] | [9]

CCCCCCCCCCCC(=O)OCC
inactive: [1] | [2] | [3] | [4] | [6] | [7]

Oc1ccccc1Cc1ccccc1O
active: [5] 40.7 µM | [6] 134 µM | [7] 100 µM
inactive: [1] | [2] | [3] | [4] | [8] | [9]

O=C(O)C(F)(F)C(F)(F)C(F)(F)C(F)(F)C(=O)O
inactive: [1] | [2] | [3] | [4] | [5] | [6] | [8] | [10] | [9]

COC(OC)(C(=O)c1ccccc1)c1ccccc1
inactive: [1] | [2] | [3] | [4] | [5] | [6] | [8] | [10] | [9]

CCCCCCCO
inactive: [1] | [2] | [3] | [4] | [5] | [6] | [8] | [9]

CC(C)[N+](C)(CCOC(=O)C1c2ccccc2Oc2ccccc21)C(C)C
inactive: [1] | [2] | [3] | [4] | [5] | [6] | [7] | [8] | [10] | [9]

CCc1cccc(C)c1N
inactive: [1] | [2] | [3] | [4] | [6]

c1ccc(Nc2cccc3ccccc23)cc1
inactive: [4]
active: [1] 52.1 µM | [2] 50.1 µM | [3] 46.7 µM | [5] 33.4 µM | [6] 53.3 µM | [8] 36.1 µM and 34.1 µM | [9] 36.8 µM and 36.9 µM

CC(CCC(=O)O)(c1ccc(O)cc1)c1ccc(O)cc1
inactive: [1] | [2] | [3] | [4] | [5] | [6] | [8] | [9]

CC(C)COC(=O)CC(C(=O)OCC(C)C)S(=O)(=O)O (centres undefined)
inactive: [1] | [2] | [3] | [4] | [6] | [7]

C[Si]1(C)O[Si](C)(C)O[Si](C)(C)O[Si](C)(C)O[Si](C)(C)O1
inactive: [1] | [2] | [3] | [4] | [5] | [6] | [7]

Cc1c(O)cccc1O
inactive: [1] | [2] | [3] | [4] | [5] | [6] | [8] | [9]

CC(C)CCCCCOC(=O)CS
active: [5] 19.5 µM
inactive: [1] | [2] | [3] | [4] | [6] | [7] | [8] | [10] | [9]

CCCCC(CC)COC(=O)/C=C/c1ccc(OC)cc1 (centres undefined)
inactive: [1] | [2] | [3] | [4] | [6] | [7]

O=C(O)CCC(=O)O
inactive: [1] | [2] | [3] | [4] | [6]

CCCC(C)C(=O)OCC (centres undefined)
inactive: [1] | [2] | [3] | [4] | [5] | [6] | [7] | [8] | [9]

CC/C=C\C/C=C\C/C=C\CCCCCCCC(=O)OC
active: [4] 32.4 µM | [5] 48.1 µM | [6] 135 µM | [8] 13.5 µM | [10] 31.6 µM | [9] 14.2 µM
inactive: [1] | [2] | [3] | [7]

CC=C(C)C(C)=O
inactive: [1] | [2] | [3] | [4] | [5] | [6] | [8] | [9]

CN(C)Cc1cc(CN(C)C)c(O)c(CN(C)C)c1
inactive: [1] | [2] | [3] | [4] | [5] | [6] | [7]

Fc1ccc(Br)cc1
inactive: [1] | [2] | [3] | [4] | [5] | [6] | [7] | [8] | [10] | [9]

CCCCCCOC(=O)CCCCC(=O)OCCCCCC
inactive: [1] | [2] | [3] | [4] | [5] | [6] | [7] | [8] | [10] | [9]

CCCCCCO
inactive: [1] | [2] | [3] | [4] | [6] | [7]

CCCCCCCCCCCCC
inactive: [1] | [2] | [3] | [4] | [6]

NC(=O)Nc1ccccc1
inactive: [1] | [2] | [3] | [4] | [5] | [6] | [7]

Oc1c(Cl)cc(Cl)c(Cl)c1Cl
active: [5] 27.1 µM | [6] 100 µM | [8] 23.8 µM | [9] 20 µM
inactive: [1] | [2] | [3] | [4] | [7]

C=CC(=O)OCCCCCCCC(C)C
active: [5] 58 µM | [6] 121 µM | [8] 20 µM | [9] 13 µM
inactive: [1] | [2] | [3] | [4] | [7]

c1ccc(-c2nc3ccccc3[nH]2)cc1
active: [3] 26.1 µM
inactive: [1] | [2] | [4] | [6] | [7]

CN(C)c1ccc2nc3ccc(=[N+](C)C)cc-3sc2c1
inactive: [2] | [3] | [6] | [7]
active: [1] 15 µM | [5] 2.2 µM

O=S(=O)(O)c1ccc(N=Nc2c(O)ccc3ccccc23)cc1
active: [5] 34.1 µM
inactive: [1] | [2] | [3] | [6] | [7]

CCCCCCCCCCCCCC(=O)OC(C)C
inactive: [1] | [2] | [3] | [5] | [6]

NNS(=O)(=O)c1ccc(Oc2ccc(S(=O)(=O)NN)cc2)cc1
inactive: [1] | [2] | [3] | [5] | [6] | [7]

Nc1ncnc2nc[nH]c12
inactive: [1] | [2] | [3] | [5] | [6]

CCOC(=O)/C=C\C(=O)OCC
inactive: [1] | [2] | [3] | [4] | [6] | [7] | [8] | [9]

CC(=O)/C=C/C1C(C)=CCCC1(C)C (centres undefined)
inactive: [1] | [2] | [3] | [5] | [6]

COC(=O)C=Cc1ccccc1
inactive: [1] | [2] | [3] | [5] | [6]

C=CCCCCCCCCOC(C)=O
inactive: [1] | [2] | [3] | [5] | [6]
